Holding throughout (assay): NCI-60 one-dose screen, 48 h (100 = growth as untreated, 0 = no growth, -100 = all killed)
The subject of one assay is HCT-15 colon. The following applies: 10 µM.
In another assay the test system is HT29 colon. To be noted: 10 µM.
In another assay the test system is SNB-75 CNS. To be noted: 10 µM.
In the next assay the test system is U251 CNS. To be noted: 10 µM unless noted.
Another assay has as its system PC-3 prostate. To be noted: 10 µM.
The subject of another assay is SK-MEL-5 melanoma. The following applies: 10 µM unless noted.
Another assay relates to LOX IMVI melanoma. The following applies: 10 µM unless noted.
The subject of the next assay is SK-MEL-28 melanoma. To be noted: 10 µM.
The subject of another assay is UACC-62 melanoma.
Another assay deals with SNB-19 CNS. The following applies: 10 µM.

13 compounds from PubChem BioAssay (NCI) can be followed below.

“And” between values parts separate entries of the source, which are not always exact repeats. Identical values can stand only once. Compounds without any hit were thinned out: in the full panel of roughly 83,000, 20% have a hit.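 96-well plates, one dose, 48 hours. Percent growth reported; active if below 10.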 Unmarked numbers belong to inactive results. The source made the active and inactive calls. Where a SMILES comes first, the peptide text is derived from it. [ ]: non-standard residue; d: D form. ξ: configuration not given here. ξV = CC(C)C(N)C(=O)O

For the compound `CCCCCC(C)c1ccc(O)c(C)c1` (stereo not drawn), the growth was 103% in the assay on HCT-15 colon; 103% in the assay with HT29 colon; 92.1% in the assay with SNB-75 CNS; 107% in the assay with U251 CNS; 103% in the assay on PC-3 prostate; 104% with SK-MEL-5 melanoma. The values for the growth in the assay with LOX IMVI melanoma and in the assay with SK-MEL-28 melanoma were 98% and 111%, respectively.
Take `NC(=O)SCC(=O)NNc1ccccc1`: the growth in the assay on HCT-15 colon was 89.2%; in the assay with HT29 colon, 103%; in the assay on SNB-75 CNS, 92.5%; in the assay with U251 CNS, 87.8%; in the assay on PC-3 prostate it was 85.7%; in the assay on SK-MEL-5 melanoma, 103%. The growth is 70.9% in the assay with UACC-62 melanoma (10 µM), 67.1% in the assay on LOX IMVI melanoma and 106% in the assay with SK-MEL-28 melanoma.
As to `CC(C)C(NC(=O)CN)C(=O)O` (stereo not drawn) (H-Gly-[ξV]-OH), the growth was 109% and 106% in the assay with HCT-15 colon; 104% and 84.7% in the assay with SNB-75 CNS; 106% in the assay with SNB-19 CNS; 102% and 98.9% in the assay on U251 CNS; 92.6% and 88.6% in the assay on PC-3 prostate; 104% and 102% with SK-MEL-5 melanoma. Moreover, the growth was 104% and 94.5% in the assay on UACC-62 melanoma (10 µM); 101% and 102% in the assay on LOX IMVI melanoma; 109% and 107% with SK-MEL-28 melanoma.
Consider `CN(C)C(=S)SC(=S)N(C)C`, for which the growth in the assay on HCT-15 colon is 87.5% and 95.5%; in the assay with HT29 colon, 82.2% and 59.8%; in the assay with SNB-75 CNS it was 97.2% and 89.7%; in the assay on SNB-19 CNS, 98.7% and 109%; with U251 CNS, 96.1% and 97.1%; with PC-3 prostate, 93.1% and 89.6%. Moreover, the growth with SK-MEL-5 melanoma was 92.9% and 99%; in the assay on UACC-62 melanoma (10 µM), 92.1% and 103%; with LOX IMVI melanoma it was 99.8% and 90.9%; in the assay with SK-MEL-28 melanoma, 105% and 104%.
As to `COC(=O)C1=COC(C)C2C[n+]3ccc4c([nH]c5ccccc54)c3CC12` (stereo not drawn), the growth is 104% and 101% in the assay with HCT-15 colon; 83.3% and 92.8% in the assay on SNB-75 CNS; 101% and 90.3% in the assay on SNB-19 CNS; 101% and 88.4% in the assay with U251 CNS; 92% and 75.7% in the assay with PC-3 prostate; 100% and 93.6% in the assay with SK-MEL-5 melanoma. For the same compound, the growth was 91.1% and 83.1% in the assay with UACC-62 melanoma (10 µM); 52.7% and 32.5% with UACC-62 melanoma (100 µM); 98.9% and 98% in the assay with LOX IMVI melanoma; 106% and 103% in the assay with SK-MEL-28 melanoma.
As for `COC(=O)C1C(O)C(C)C(O)C(C)C=C(C)C2=C3C(=C(C)C(=O)c4c(O)c(c(C)c(OC(C)=O)c43)NC(=O)C(C)=C/C=C\C(C)C(O)C(C)C1O)OCO2` (stereo not drawn), the growth with HCT-15 colon is 115%; in the assay with HT29 colon, 114%; in the assay with SNB-75 CNS, 90%; with U251 CNS it was 110%; in the assay on SK-MEL-5 melanoma it was 110%; in the assay with UACC-62 melanoma (10 µM), 103%. For the same compound, the results for the growth in the assay on LOX IMVI melanoma and in the assay on SK-MEL-28 melanoma were 102% and 118%, respectively.
Regarding `O=C(O)COc1ccc(OCC(=O)O)cc1`, the growth was 71.7% in the assay on HCT-15 colon; -11.9% (active) in the assay on SNB-75 CNS; 8.27% (active) in the assay with SNB-19 CNS; -0.509% (active) in the assay with U251 CNS; 31% in the assay on PC-3 prostate; 2.69% (active) in the assay with SK-MEL-5 melanoma. Also, the results for the growth in the assay with UACC-62 melanoma (10 µM), with LOX IMVI melanoma and with SK-MEL-28 melanoma were -3.08% (active), -64.4% (active) and 53.2%, respectively.
On to `CCC(C)(C)c1cc(O)c(C(C)(C)CC)cc1O`, for which the growth is 43.8% with HCT-15 colon; 28.5% in the assay with HT29 colon; 52.1% with SNB-75 CNS; 30.4% in the assay with U251 CNS; 32.3% in the assay with PC-3 prostate; 22.8% in the assay on SK-MEL-5 melanoma. Besides, the growth is 35.4% with UACC-62 melanoma (10 µM), 13% in the assay on LOX IMVI melanoma and 43.5% in the assay on SK-MEL-28 melanoma.
As to `COC1OCC(O)C(O)C1O` (stereo not drawn), the growth in the assay on HCT-15 colon was 98.5%; in the assay with HT29 colon, 104%; in the assay with SNB-75 CNS, 80.8%; with U251 CNS, 94.5%; in the assay on PC-3 prostate it was 92.4%; in the assay on SK-MEL-5 melanoma it was 101%. Further, the results for the growth in the assay with UACC-62 melanoma (10 µM), in the assay on LOX IMVI melanoma and with SK-MEL-28 melanoma were 105%, 95.3% and 106%, respectively.
Turning to `C[n+]1c2cc(N)ccc2cc2ccc(N)cc21`, the growth is 19.6% [middle of 4 runs] with HCT-15 colon; 4.57% (active) [middle of 4 runs] in the assay on HT29 colon; 1.21% (active) [middle of 4 runs] in the assay on U251 CNS; -30.5% (active) and -37% (active) and -78.6% (active) with UACC-62 melanoma (10 µM); 1.35% (active) [middle of 4 runs] in the assay on LOX IMVI melanoma.
In the case of `Cc1cc(NS(=O)(=O)c2ccc(N=Nc3cc(N=Nc4ccc(S(=O)(=O)Nc5cc(C)nc(C)n5)cc4)c4c(NC(=O)C(Cl)Cl)cccc4c3OC(=O)C(Cl)Cl)cc2)nc(C)n1` (tested in a mixture with another compound), the growth was 88.8% and 84.2% with HCT-15 colon; 118% in the assay on HT29 colon; 75.6% and 61.7% with SNB-75 CNS; 97.5% and 97.7% with U251 CNS; 97.4% and 106% in the assay on PC-3 prostate; 96.9% and 87.6% with SK-MEL-5 melanoma. The growth in the assay on UACC-62 melanoma (10 µM) was 99.8% and 95.8%; in the assay with LOX IMVI melanoma, 92.6% and 104%; in the assay on SK-MEL-28 melanoma, 111%.
With `CC1=CC(C)=Nc2ccc(Cl)cc2N1`, the growth is 113% with HCT-15 colon; 119% with HT29 colon; 90.4% in the assay on SNB-75 CNS; 101% with U251 CNS; 91.9% in the assay on PC-3 prostate; 103% with UACC-62 melanoma (10 µM). The growth in the assay with LOX IMVI melanoma is 91.4%; with SK-MEL-28 melanoma, 124%.
Regarding `O=[N+]([O-])C1=C(c2ccccc2)SC=C(c2ccccc2)S1`, the growth was 58.7% in the assay with HCT-15 colon; 69.8% in the assay with HT29 colon; 92.7% with SNB-75 CNS; 78.3% in the assay on SNB-19 CNS; 51.5% in the assay on U251 CNS; 62% in the assay on PC-3 prostate. The growth in the assay on SK-MEL-5 melanoma was 87%; with UACC-62 melanoma (10 µM), 54.5%; in the assay with LOX IMVI melanoma, 4.56% (active); with SK-MEL-28 melanoma it was 88.2%.
